Experiment: RPMI8226 myeloma cell viability, profiling panel, resazurin fluorescence, basal, 24 h, PK04 Diversity Set (AID 1180);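 note: RPMI8826 multiple myeloma cell line at 5000 cells per well; test concentration not given here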
Conditions: higher = more signal

SMILES | z-score
O=C1NC(=O)C2C1C=CC(C(O)c1cc(C(F)(F)F)cc(C(F)(F)F)c1)N2Nc1ccccn1 (stereo not given) | -1.2
C=C(/C(=C/C[C@H](OC(C)=O)c1ccccc1OCCO)c1cnc2ccccc2c1)C(C)C | -0.817
COC(=O)[C@H](Cc1ccccc1)N1CC2=C[C@@H](C3CC3)n3c(=O)n(C)c(=O)n3[C@H]2[C@@H]1[C@@H](O)Cc1ccccc1 | 0.358
CC(=O)n1cc(C(O)C2C=CC3C(=O)N(c4ccccc4)C(=O)C3N2Nc2ccc([N+](=O)[O-])cc2)c2ccccc21 (stereo not given) | -0.669
CN1C=C(C(=O)OCCS(C)(=O)=O)C(C(=O)OCCS(C)(=O)=O)=CC(c2ccc(CO)cc2)=CC1C1CC1 (stereo not given) | -0.189
COC(=O)[C@]1(CCC(=O)OC(C)(C)C)N=C(c2ccc(OCCCO)cc2)O[C@@H]1c1ccccc1CN=[N+]=[N-] | -4.68
C=CCNC(=O)[C@@H]1[C@H]2C(=O)O[C@H](c3ccccc3)[C@H](c3ccccc3)N2[C@H](c2ccc(OCCO)cc2)[C@@]12C(=O)Nc1ccc(C#CCC(C(=O)OC)C(=O)OC)cc12 | -5.98
COC(=O)C(CC#Cc1ccc2c(c1)[C@]1(C(=O)N2)[C@H](c2ccc(OCCO)cc2)N2[C@H](c3ccccc3)[C@H](c3ccccc3)OC(=O)[C@H]2[C@@H]1C(=O)N1CCc2cc(OC)c(OC)cc2C1)C(=O)OC | -0.368
NC(=O)N1C(=O)C2C(C1=O)C1C=C(c3ccc(CO)cc3)C2C(c2cccs2)N1Cc1cccc(OC(F)(F)F)c1 (stereo not given) | -0.452
C=CCC(OC(C)=O)[C@@H]1[C@@H](N(Cc2ccc(-c3ccccc3)cc2)C(=O)c2cccc3ccccc23)c2cc(OCCCO)ccc2N1C(=O)c1ccc(-c2ccccc2)cc1 (stereo not given in full) | 0.234
COc1cc(NN2C(C(O)c3ccco3)C=CC3C(=O)N(c4ccccc4)C(=O)C32)cc(OC)c1OC (stereo not given) | -1.08
CC(C)[Si]1(C(C)C)O[C@@H](c2ccccc2)c2cc(-c3ccc(-c4ccc(Cl)c(Cl)c4)o3)nc(-c3ccccc3)c21 | -0.406
CCOC(=O)C[C@H]1[C@H](OC(=O)c2ccc(C(=O)c3ccccc3)cc2)[C@@H](NC(=O)c2ccc3ccccc3n2)c2cc(OCCCO)ccc2N1C(=O)c1ccccc1 | -0.999
CC(C)C(O)C1C=CC2C(=O)NC(=O)C2N1Nc1ccc(Cl)cc1Cl (stereo not given) | -1.93
COc1ccc(C#Cc2ccc3c(c2)[C@]2(C(=O)N3)[C@H](C(=O)Nc3nc4ccccc4s3)[C@H]3C(=O)O[C@H](c4ccccc4)[C@H](c4ccccc4)N3[C@@H]2c2ccc(O)cc2)cc1 | 0.338
COC(=O)[C@@]1(Cc2ccccc2)N=C(c2ccc(OCCCO)cc2)O[C@H]1c1ccccc1 | -2.43
[N-]=[N+]=Nc1ccccc1[C@H]1OC(c2ccc(OCCCO)cc2)=N[C@@]1(CCS(=O)(=O)c1ccccc1)C(N)=O | 0.187
O=C1C[C@@](C(=O)NC2CC2)(c2ccc([N+](=O)[O-])cc2)[C@@H](c2ccc(CO)cc2I)N1C1CCCCC1 | -0.538

SMILES | z-score
COc1cc2c(cc1OC)CN(C(=O)[C@H]1[C@@H]3C(=O)O[C@@H](c4ccccc4)[C@@H](c4ccccc4)N3[C@@H](c3ccc(O)cc3)[C@]13C(=O)Nc1ccccc13)CC2 | 0.0788
O=C1O[C@H](c2ccccc2)[C@H](c2ccccc2)N2[C@H]1[C@@H](C(=O)N1CCCCCCC1)[C@]1(C(=O)Nc3ccc(C#CC4=CCCCC4)cc31)[C@H]2c1ccc(OCCO)cc1 | 0.326
COC(=O)[C@@]1(CCC(=O)OC(C)(C)C)N=C(c2ccc(OCCCO)cc2)O[C@H]1c1ccccc1N=[N+]=[N-] | -5.04
O=C1C2C=CC(C(O)c3cc(C(F)(F)F)cc(C(F)(F)F)c3)N(n3cnnc3)C2C(=O)N1Cc1ccccc1 (stereo not given) | -0.394
CCCCCN1CC=CC23O[C@@H]4C=CCCOC(=O)C4[C@H]2C(=O)N(CCCCCO)[C@@H]3C1=O (stereo not given in full) | 0.802
COc1ccc([Si](C)(C)[C@@H]2[C@@H](CCO)O[C@]3(C(=O)N(Cc4ccc(N(C=O)c5ccccc5)cc4)c4ccccc43)[C@H]2C)cc1 | -2.25
C=CCOC(=O)[C@H]1[C@@H]2C(=O)O[C@@H](c3ccccc3)[C@@H](c3ccccc3)N2[C@@H](c2ccc(OCCOC(=O)[C@H]3C[C@H]4C(=O)N[C@@H](CCCCNC(C)=O)C(=O)N4[C@H]3c3cccc(OCCO)c3)cc2)[C@]12C(=O)Nc1ccccc12 | 0.491
[N-]=[N+]=NCc1ccccc1C[C@]1(C(N)=O)COC(c2ccc(OCCCO)cc2)=N1 | 0.399
C=C(CC1([C@@H](NP(=O)(c2ccccc2)c2ccccc2)[C@H]2C[C@@H]2CCCC)CC1)c1ccccc1 | 3.34
CC[C@@H]1C=C(C(=O)O)[C@H](c2ccc(Br)cc2)N1S(=O)(=O)c1ccc(C)cc1 | -1.51
C=C(CCCC)/C(=C/C[C@H](OC(C)=O)c1ccccc1OCCO)c1cc(C(=O)OC)ccc1OC | 0.682
COC(=O)[C@@]1(Cc2ccc(OC)cc2)[C@H]2c3cc(C(=O)N(C)C)n(C)c3C[C@H]2CN1C(=O)c1ccccc1 | -2.45
CN(C)CCCCCCNC(=O)[C@H]1C[C@H]2C(=O)N[C@@H](CCCCN)C(=O)N2[C@H]1c1cccc(OCCO)c1 | -0.614
NC(=O)NCC#Cc1ccc2c(c1)[C@]1(C(=O)N2)[C@H](c2ccccc2OCCO)N2[C@H](c3ccccc3)[C@H](c3ccccc3)OC(=O)[C@H]2[C@@H]1C(=O)Nc1nc2ccccc2s1 | 0.744
CC1CC/C=C\[C@H]2OC34C=CCN(C(C)(C)C)C(=O)[C@H]3N(CCO)C(=O)[C@@H]4C2C(=O)O1 (stereo not given in full) | -0.138
C=C(COC)/C(=C/C[C@H](OC(C)=O)c1ccc(CO)o1)c1cc(C(=O)OC)ccc1OC | -0.746
CNS(=O)(=O)c1ccc(C)cc1 | -0.149

— PubChem BioAssay
